In the library only some 1.2% were active in any assay of this set; here they are far more common.
gsp antagonist: gsp mutant antagonism. gsp-mutant cells, cAMP HTRF, 30 min. Potency, µM (titrated, usually from 76.9 µM), for the others: at the top dose activity change, negative = inhibition, most hits filed as inhibitors. AID 624288. 0.4% of 340,000 active; calls by dose curve; cell line not stated here;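 further: intracellular cAMP measured with PDE inhibitor Ro 20-1724 present during compound exposure; potency means the concentration at half of the fitted maximal effect; on the % scale 0 is the no-effect control and ±100 the full control effect; nearly all actives have a fitted effect of over 65% in size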
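HTRF cAMP measurement after 30 min RT detection following 30 min, 37C compound treatment alongside […] (added as 300 uM solution) in G418-selected cells seeded at 2000/well and grown 16–24 h.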
RXFP1 antag: blocks the human relaxin receptor RXFP1; 0.59% of 350,000 active; HEK293-RXFP1, relaxin-stimulated cAMP HTRF, 30 min; hits give low values; Q9HBX9; activity change, negative = inhibition, % at 57.5 µM; AID 1259400;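 active means activity change of -60% or lower, but not beyond a set lower limit; inconclusive means change between -60% and -40%, or beyond the set limit; inactive means change above -40%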; further: on the % scale 0 is the no-effect control and ±100 the full control effect
Target sequence (Q9HBX9 whole entry, looked up): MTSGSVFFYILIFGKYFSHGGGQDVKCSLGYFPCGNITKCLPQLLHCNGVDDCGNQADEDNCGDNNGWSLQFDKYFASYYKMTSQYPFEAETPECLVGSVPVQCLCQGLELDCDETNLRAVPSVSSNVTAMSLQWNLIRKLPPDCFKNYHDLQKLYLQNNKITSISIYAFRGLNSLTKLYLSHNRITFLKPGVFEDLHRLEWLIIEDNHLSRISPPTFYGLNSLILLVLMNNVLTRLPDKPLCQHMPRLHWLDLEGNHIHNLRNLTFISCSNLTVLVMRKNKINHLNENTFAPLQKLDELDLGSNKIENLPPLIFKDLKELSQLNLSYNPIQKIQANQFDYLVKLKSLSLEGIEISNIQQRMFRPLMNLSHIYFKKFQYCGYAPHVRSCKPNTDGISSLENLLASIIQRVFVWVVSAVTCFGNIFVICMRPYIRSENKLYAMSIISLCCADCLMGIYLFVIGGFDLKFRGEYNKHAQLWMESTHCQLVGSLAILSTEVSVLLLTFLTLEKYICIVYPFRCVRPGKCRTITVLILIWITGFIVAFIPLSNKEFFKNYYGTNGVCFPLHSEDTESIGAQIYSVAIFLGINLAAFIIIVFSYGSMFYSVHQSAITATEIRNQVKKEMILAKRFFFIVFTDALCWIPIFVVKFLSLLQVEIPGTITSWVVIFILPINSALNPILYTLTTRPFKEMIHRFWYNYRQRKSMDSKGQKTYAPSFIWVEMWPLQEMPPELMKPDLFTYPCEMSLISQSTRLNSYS
pAkt inh: Akt phosphorylation inhibition; Neuro2A IGF-stimulated pAkt S473 HTRF, 20 min; hits give low values; activity change, % for hits at 50 µM; 0.32% of 360,000 active; AID 651550; in the data active means activity change below about -80%; inconclusive means mostly about -51% to -80%; further: on the % scale 0 is the no-effect control and ±100 the full control effect
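Neuro2A cells (4,500/well, DMEM with 0.5% FBS) were treated with compound at a single 50 µM final concentration, stimulated with 6 nM IGF for 20 min at 37 °C, and lysed. Phospho-Akt Ser473 was read by HTRF as 665/615 ratio ×10^4.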
RXFP1 ag: agonists of human relaxin receptor RXFP1; Q9HBX9; HEK293T-RXFP1 cAMP TR-FRET, 30 min; response scale: percent of porcine relaxin response, buffer zero; Potency, µM (doses to about 57.5 µM), without a hit: at the highest dose activation, actives largely listed as activators; 0.3% of 370,000 active; active means well fitted activation curve with a large enough effect; inconclusive means small, poorly fitted or top-dose-only effect; further: potency means the concentration at half of the fitted maximal effect; on the % scale 0 is the no-effect control and ±100 the full control effect; nearly all actives have a fitted effect of over 60% in size
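Agonist response is measured as cAMP accumulation in an RXFP1-transfected HEK293T line under PDE4 inhibition. Values are scaled between buffer-only and 29 nM porcine relaxin, and EC50s come from standard Hill equation fits.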
gsp ag: agonists of gsp mutant (McCune-Albright syndrome). 0.13% of 340,000 active. gsp mutant cells, cAMP HTRF, 30 min. AID 624287. Potency, µM (top dose mostly 76.9 µM), without a hit: top-dose activation (cAMP increase), usual class: activators; active means well fitted activation curve with a large enough effect; inconclusive means small, poorly fitted or top-dose-only effect, or another doubt; inactive means no such curve, though single readings can be large or run the other way; cell line not stated here;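 further: phosphodiesterase inhibitor Ro 20-1724 added with compounds to block cAMP breakdown; potency means the concentration at half of the fitted maximal effect; nearly all actives have a fitted effect of over 60% in size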
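Cells in DMEM/10% FBS with G418 were pretreated with compounds in DMSO plus […] (300 uM stock) for 30 min at 37C. cAMP was measured by HTRF (cAMP-d2 plus anti-cAMP antibody-K) after 30 min at room temperature.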
* marks the source's active call; other numbers are inactive results; [ ] = dose if it differs, or a comment.

COc1ccc(/C=c2\s/c(=C/C(=O)c3ccc(C)cc3)[nH]c2=O)c(OC)c1 was read as gsp antagonist -1%, RXFP1 antag -18, pAkt inh inactive, RXFP1 ag 2% and gsp ag -2%[15.4 µM].
`CC(C)COC(=S)Nc1ccccc1` gave gsp antagonist 1%, RXFP1 antag -5, pAkt inh -108%*, RXFP1 ag 0% and gsp ag inconclusive.
CCCOc1cccc(-c2nc3ccccc3c(=O)o2)c1 was read as gsp antagonist inconclusive, RXFP1 antag -84*, pAkt inh inactive, RXFP1 ag 1% and gsp ag -8%[15.4 µM].
For Cc1sc2ncn(CC(=O)N3CCN(c4ccc(Cl)cc4)CC3)c(=O)c2c1S(=O)(=O)N1CCN(c2ncccn2)CC1 the results were RXFP1 ag 2%.
Cc1ccc(CCNC(=O)c2c3c(nc4ccccc24)C(=O)N(C2CCCCC2)C3)cc1 was read as RXFP1 antag -72* and RXFP1 ag 2%.
For CN=Cc1sc2ccccc2c1O the results were gsp antagonist -9%, RXFP1 antag 7, pAkt inh inactive, RXFP1 ag -2% and gsp ag -2%.
`COc1cc(NC(=O)N2CCC3(CC2)Nc2ccccc2-n2cccc23)cc(OC)c1OC` gave RXFP1 antag -26 and RXFP1 ag 10%.
CCc1c(-c2ccccc2)nc2ccccc2c1C(=O)NCc1ccc(C)cc1 was read as RXFP1 antag -39 and RXFP1 ag -3%.
For COc1cc(CO)cc(-c2cc(CO)cc(OC)c2OC)c1OC the results were gsp antagonist -3%, RXFP1 antag -9, pAkt inh -107%*, RXFP1 ag -1% and gsp ag 0%.
`CC1(C)SC2C(NC(=O)C(c3ccccc3)S(=O)(=O)O)C(=O)N2C1C(=O)O` (centres undefined) gave RXFP1 antag -10.
`COc1ccccc1CN(C)C(=O)c1cc(-c2cccs2)nc2ccccc12` gave gsp antagonist 40µM*, RXFP1 antag -23, pAkt inh inactive, RXFP1 ag 5% and gsp ag 17%.
COc1ccc(NC(=O)CSc2ccc3nnc(-c4cccnc4)n3n2)cc1OC was read as gsp antagonist 4%, RXFP1 antag 10, pAkt inh inactive, RXFP1 ag 18µM* and gsp ag inconclusive.
COc1cccc(CN(C)C(=O)c2cc(COc3ccc4ncccc4c3)on2)c1 was read as gsp antagonist 35µM*, RXFP1 antag -8, pAkt inh inactive, RXFP1 ag 3% and gsp ag -6%[15.4 µM].
Screening Cc1ccc(-c2cc(C(F)(F)F)n3ncc(C(=O)O)c3n2)cc1 returned gsp antagonist -13%, RXFP1 antag 5, pAkt inh inactive, RXFP1 ag 0% and gsp ag -3%.
O=C(NNc1cc(N2CCOCC2)nc(N2CCOCC2)n1)c1ccc(Cl)c(Cl)c1 was read as gsp antagonist -4%, RXFP1 antag 3, pAkt inh inactive, RXFP1 ag 0% and gsp ag inconclusive.
Cc1cc(C)c(C)c(S(=O)(=O)N2CCN(c3ncnc4ccccc34)CC2)c1C was read as gsp antagonist 35µM*, RXFP1 antag -19, pAkt inh inactive, RXFP1 ag 3% and gsp ag 0%.
For CC(CC(=O)N1CCN(c2ccccc2)CC1)S(=O)(=O)c1ccc2c(c1)NC(=O)CO2 (centres undefined) the results were gsp antagonist 50µM*, RXFP1 antag 30, pAkt inh inactive, RXFP1 ag 1% and gsp ag inconclusive.
For COc1cc(OC)cc(C(=O)Nc2ccc(-c3nc4cc(C(C)C)ccc4o3)cc2)c1 the results were RXFP1 ag 2%.
Screening O=C1c2cccnc2C(=O)N1Cc1ccc(S(=O)(=O)NCc2ccco2)s1 returned gsp antagonist -1%, RXFP1 antag 14, pAkt inh inactive, RXFP1 ag inconclusive and gsp ag inconclusive.
CCn1nc(NC(=O)c2ccccn2)c2cc3cc(C)ccc3nc21 was read as gsp antagonist 35µM*, RXFP1 antag -11, pAkt inh inactive, RXFP1 ag 0% and gsp ag inconclusive.
Screening CC1(C)OC(=O)C(=Cc2ccc(-c3ccc(S(N)(=O)=O)cc3)o2)C(=O)O1 returned gsp antagonist inconclusive, RXFP1 antag -105*, pAkt inh inactive, RXFP1 ag 1% and gsp ag 10%.
Cc1ccc(C(C)C)c(Oc2nnnn2-c2ccccc2)c1 was read as gsp antagonist inconclusive, RXFP1 antag -11, pAkt inh inactive, RXFP1 ag 0% and gsp ag 4%.
COc1cccc(-c2nnc(SCCC(=O)O)n2C)c1 was read as gsp antagonist 9%, RXFP1 antag -10, pAkt inh inactive, RXFP1 ag 0% and gsp ag 1%.
`CCc1ccc(NC(=O)c2cnn(-c3c(C)cccc3C)c2C2CCN(C(=O)OC(C)(C)C)CC2)cc1` gave RXFP1 antag -9 and RXFP1 ag -2%.
Screening CCCCNC(C(=O)Nc1cccc(S(=O)(=O)N2CCOCC2)c1)c1ccccc1 (centres undefined) returned gsp antagonist 11µM*, RXFP1 antag -1, pAkt inh inactive, RXFP1 ag 2% and gsp ag -1%[15.4 µM].
`O=C(COc1ccc2ccccc2c1)NNC(=O)Cc1ccccc1` gave gsp antagonist -24%, RXFP1 antag -120*, pAkt inh inactive, RXFP1 ag 13% and gsp ag -5%.
`CCc1ccccc1NS(=O)(=O)c1cc2c(cc1C)n(C)c(=O)c(=O)n2C` gave gsp antagonist -10%, pAkt inh inactive, RXFP1 ag 10% and gsp ag -22%.
For COc1cccc(C2C(C#N)=C(N)OC3=C2C(=O)CC(c2ccco2)C3)c1OCc1ccc(F)cc1 (centres undefined) the results were gsp antagonist 15%, RXFP1 antag 7, pAkt inh inactive, RXFP1 ag 3% and gsp ag 17%.
`O=C(C1CCC1)N1CCN(c2ccnc3cc(Cl)ccc23)CC1` gave gsp antagonist -20%, RXFP1 antag -5, pAkt inh inactive, RXFP1 ag 0% and gsp ag 4%.
`CCOC(=O)N1CCN(c2ncnc3c2[nH]c2ccc(F)cc23)CC1` gave gsp antagonist inconclusive, RXFP1 antag -3, pAkt inh inactive, RXFP1 ag 1% and gsp ag -29%.
CCOC(=O)C1CCCN(S(=O)(=O)c2cc(-c3onc(C)c3C)ccc2OC)C1 (centres undefined) was read as RXFP1 antag -35 and RXFP1 ag 3%.
Screening Cc1c(-c2cccc(NC(=O)Nc3ccccc3)c2)nc2ncccn12 returned RXFP1 antag -15 and RXFP1 ag 9%.
